In PubChem BioAssay AID1159580 (chemical genetic matrix, 2015):
The campaign covered roughly 5,500 compounds. About 2,000 (36%) were called active. Inconclusive results (about 18%) are left out. No stated cut-off is given here; in the data, active means normalized growth mostly below about 0.91 (no sharp cut-off); inconclusive means no clear call, values can overlap the other calls; inactive means mostly above about 0.92. The list shows a part of the results.

Assay: chemical genetic growth profiling, strain panel (AID 1159580);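 further: tested at 20 µM; growth read once vehicle control cultures reached saturation at 30 °C; 1 = growth at the plate median or of vehicle wells; lower values mean less growth of the strain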
Settings: growth OD
[1] = S. cerevisiae deletion strains, locus YAL013W, strain DEP1, active compounds read low
[2] = S. cerevisiae deletion strains, locus YBR229C, strain ROT2, active compounds read low
[3] = S. cerevisiae deletion strains, locus YDL101C, strain DUN1, active compounds read low
[4] = S. cerevisiae deletion strains, locus YDR150W, strain NUM1, active compounds read low
[5] = S. cerevisiae deletion strains, locus YEL061C, strain CIN8, active compounds read low
[6] = S. cerevisiae deletion strains, locus YGR078C, strain PAC10, active compounds read low
[7] = S. cerevisiae deletion strains, locus YHR030C, strain SLT2, active compounds read low
[8] = S. cerevisiae deletion strains, locus YHR087W, strain rtc3, active compounds read low
[9] = S. cerevisiae deletion strains, locus YJR043C, strain POL32, active compounds read low
[10] = S. cerevisiae deletion strains, locus YJR075W, strain HOC1, active compounds read low
[11] = S. cerevisiae deletion strains, locus YKL190W, strain CNB1, active compounds read low
[12] = S. cerevisiae deletion strains, locus YLR039C, strain RIC1, active compounds read low
[13] = S. cerevisiae deletion strains, locus YLR058C, strain SHM2 (second series), active compounds read low
[14] = S. cerevisiae deletion strains, locus YLR085C, strain ARP6, active compounds read low
[15] = S. cerevisiae deletion strains, locus YLR262C, strain YPT6, active compounds read low
[16] = S. cerevisiae deletion strains, locus YML094W, strain GIM5, active compounds read low
[17] = S. cerevisiae deletion strains, locus YMR219W, strain ESC1, active compounds read low
[18] = S. cerevisiae deletion strains, locus YMR263W, strain SAP30, active compounds read low
[19] = S. cerevisiae deletion strains, locus YNL153C, strain GIM3, active compounds read low
[20] = S. cerevisiae deletion strains, locus YNL298W, strain CLA4 (second series), active compounds read low
[21] = S. cerevisiae deletion strains, locus YNL322C, strain KRE1, active compounds read low
[22] = S. cerevisiae deletion strains, locus YNR030W, strain Alg12, active compounds read low
[23] = S. cerevisiae deletion strains, locus YPL055C, strain LGE1, active compounds read low
[24] = S. cerevisiae deletion strains, locus YPL241C, strain CIN2, active compounds read low
[25] = S. cerevisiae deletion strains, locus YPR135W, strain CTF4, active compounds read low
[26] = S. cerevisiae strains, strain wild type, active compounds read low
[27] = S. cerevisiae deletion strains, locus YAL040C, strain CLN3, active compounds read low
[28] = S. cerevisiae deletion strains, locus YER002W, strain NOP16, active compounds read low
[29] = S. cerevisiae deletion strains, locus YNL175C, strain NOP13, active compounds read low
[30] = S. cerevisiae deletion strains, locus YNL197C, strain WHI3, active compounds read low
[31] = S. cerevisiae deletion strains, locus YNL224C, strain SQS1, active compounds read low
[32] = S. cerevisiae deletion strains, locus YOR083W, strain WHI5 (second series), active compounds read low

Measured: normalized growth

CC(C)(C)c1nccc(-c2nn(-c3ccc(F)cc3)ccc2=O)n1
inactive: [1] 0.991 | [2] 0.988 | S. cerevisiae deletion strains, locus YCL061C, strain MRC1, active compounds read low 1.02 | [3] 1.03 | S. cerevisiae deletion strains, locus YDL134C, strain PPH21, active compounds read low 0.994 | [4] 0.9 | [5] 1.01 | [6] 1.01 | [7] 1.02 | [8] 0.985 | S. cerevisiae deletion strains, locus YJL187C, strain SWE1, active compounds read low 1.03 | [9] 1 | [10] 1.03 | [11] 1.01 | [12] 0.99 | [13] 1 | [14] 1.15 | [15] 0.974 | [16] 1 | [17] 1 | [18] 0.995 | [19] 1.02 | [20] 1.03 | [21] 1 | [22] 0.999 | S. cerevisiae deletion strains, locus YOL006C, strain TOP1, active compounds read low 1.09 | [23] 0.949 | [24] 1.04 | [25] 0.869 | [26] 0.99

COc1ccc2[nH]c3c(c2c1)CCNC3
inactive: [27] 0.974 | [28] 1.02 | S. cerevisiae deletion strains, locus YGR229C, strain SMI1, active compounds read low 1.05 | [10] 1.01 | S. cerevisiae deletion strains, locus YNL128W, strain TEP1, active compounds read low 0.996 | [19] 0.983 | [29] 0.985 | [30] 0.983 | [31] 1.01 | [32] 0.996 | [23] 1 | [24] 0.981

Cc1ccc2[nH]c3c(c2c1)CCCC3
inactive: [4] 0.911 | [11] 0.989 | [21] 0.949
active: [1] 0.853 | [2] 0.544 | [3] 0.778 | [5] 0.738 | [6] 0.781 | [7] 0.377 | [8] 0.762 | [9] 0.869 | [10] 0.636 | [12] 0.259 | [13] 0.867 | [14] 0.696 | [15] 0.224 | [16] 0.664 | [17] 0.828 | [18] 0.867 | [19] 0.807 | [20] 0.578 | [22] 0.669 | [23] 0.822 | [24] 0.722 | [25] 0.477 | [26] 0.904

O=C1Cc2c([nH]c3ccc(Br)cc23)-c2ccccc2N1
inactive: [27] 0.964 | S. cerevisiae deletion strains, locus YCL061C, strain MRC1 (second series), active compounds read low 0.991 | [4] 0.989 | S. cerevisiae deletion strains, locus YDR363W, strain ESC2, active compounds read low 1.03 | [28] 1.01 | [10] 1.06 | [29] 0.984 | [30] 0.988 | [31] 0.998 | [32] 0.976 | [24] 0.985

Brc1ccc2[nH]c3c(c2c1)CCC3
active: S. cerevisiae deletion strains, locus YDL214C, strain PRR2, active compounds read low 0.69 | S. cerevisiae deletion strains, locus YER123W, strain YCK3, active compounds read low 0.609 | S. cerevisiae deletion strains, locus YER133W, strain GLC7, active compounds read low 0.668 | S. cerevisiae deletion strains, locus YFR019W, strain FAB1, active compounds read low 0.759 | S. cerevisiae deletion strains, locus YGR052W, strain FMP48, active compounds read low 0.595 | [7] 0.344 | S. cerevisiae deletion strains, locus YHR079C, strain IRE1, active compounds read low 0.151 | S. cerevisiae deletion strains, locus YHR082C, strain KSP1, active compounds read low 0.587 | S. cerevisiae deletion strains, locus YJL095W, strain BCK1, active compounds read low 0.467 | S. cerevisiae deletion strains, locus YKL048C, strain ELM1, active compounds read low 0.769 | S. cerevisiae deletion strains, locus YKL067W, strain YNK1, active compounds read low 0.723 | S. cerevisiae deletion strains, locus YLR113W, strain HOG1, active compounds read low 0.44 | S. cerevisiae deletion strains, locus YML070W, strain DAK1, active compounds read low 0.651 | S. cerevisiae deletion strains, locus YNL183C, strain NPR1, active compounds read low 0.519 | S. cerevisiae deletion strains, locus YOL136C, strain PFK27, active compounds read low 0.625 | S. cerevisiae deletion strains, locus YOR231W, strain MKK1, active compounds read low 0.56 | S. cerevisiae deletion strains, locus YPL031C, strain PHO85, active compounds read low 0.647 | S. cerevisiae deletion strains, locus YPL153C, strain RAD53, active compounds read low 0.653 | S. cerevisiae deletion strains, locus YPL204W, strain HRR25, active compounds read low 0.642 | S. cerevisiae deletion strains, locus YPL256C, strain CLN2, active compounds read low 0.472
inactive: S. cerevisiae deletion strains, locus YAR019C, strain CDC15, active compounds read low 0.954 | S. cerevisiae deletion strains, locus YBL105C, strain PKC1, active compounds read low 0.955 | S. cerevisiae deletion strains, locus YBR135W, strain CKS1, active compounds read low 0.934 | S. cerevisiae deletion strains, locus YBR136W, strain MEC1, active compounds read low 0.945 | S. cerevisiae deletion strains, locus YBR160W, strain CDC28, active compounds read low 0.949 | S. cerevisiae deletion strains, locus YDL017W, strain CDC7, active compounds read low 0.962 | S. cerevisiae deletion strains, locus YDL028C, strain MPS1, active compounds read low 0.937 | [3] 0.966 | S. cerevisiae deletion strains, locus YDL108W, strain KIN28, active compounds read low 0.932 | S. cerevisiae deletion strains, locus YDL132W, strain cdc53, active compounds read low 0.962 | S. cerevisiae deletion strains, locus YDR052C, strain DBF4, active compounds read low 0.975 | S. cerevisiae deletion strains, locus YDR054C, strain cdc34, active compounds read low 0.97 | S. cerevisiae deletion strains, locus YDR226W, strain ADK1, active compounds read low 0.96 | S. cerevisiae deletion strains, locus YDR477W, strain SNF1, active compounds read low 0.712 | S. cerevisiae deletion strains, locus YFL009W, strain cdc4, active compounds read low 0.946 | S. cerevisiae deletion strains, locus YFL029C, strain CAK1, active compounds read low 0.942 | S. cerevisiae deletion strains, locus YFR003C, strain YPI1, active compounds read low 0.952 | S. cerevisiae deletion strains, locus YFR028C, strain CDC14, active compounds read low 0.969 | S. cerevisiae deletion strains, locus YGR040W, strain KSS1, active compounds read low 0.716 | S. cerevisiae deletion strains, locus YGR092W, strain DBF2, active compounds read low 0.621 | S. cerevisiae deletion strains, locus YHR205W, strain SCH9, active compounds read low 0.666 | S. cerevisiae deletion strains, locus YIL147C, strain SLN1, active compounds read low 0.947 | S. cerevisiae deletion strains, locus YJL128C, strain PBS2, active compounds read low 0.915 | S. cerevisiae deletion strains, locus YJL157C, strain FAR1, active compounds read low 0.74 | S. cerevisiae deletion strains, locus YJR016C, strain ILV3, active compounds read low 0.946 | S. cerevisiae deletion strains, locus YJR066W, strain TOR1 (second series), active compounds read low 0.67 | S. cerevisiae deletion strains, locus YJR066W, strain TOR1, active compounds read low 0.541 | S. cerevisiae deletion strains, locus YKL101W, strain HSL1, active compounds read low 0.747 | S. cerevisiae deletion strains, locus YKL193C, strain SDS22, active compounds read low 0.937 | S. cerevisiae deletion strains, locus YKL203C, strain TOR2, active compounds read low 0.762 | S. cerevisiae deletion strains, locus YLR133W, strain CKI1, active compounds read low 0.805 | S. cerevisiae deletion strains, locus YLR403W, strain SFP1, active compounds read low 0.757 | S. cerevisiae deletion strains, locus YMR001C, strain CDC5, active compounds read low 0.94 | S. cerevisiae deletion strains, locus YMR205C, strain PFK2 (second series), active compounds read low 0.784 | S. cerevisiae deletion strains, locus YMR277W, strain FCP1, active compounds read low 0.948 | S. cerevisiae deletion strains, locus YNL006W, strain LST8, active compounds read low 0.938 | S. cerevisiae deletion strains, locus YNL020C, strain ARK1, active compounds read low 0.795 | S. cerevisiae deletion strains, locus YNL161W, strain CBK1, active compounds read low 0.942 | S. cerevisiae deletion strains, locus YNL207W, strain RIO2, active compounds read low 0.926 | S. cerevisiae deletion strains, locus YNL222W, strain SSU72, active compounds read low 0.936 | S. cerevisiae deletion strains, locus YNL307C, strain MCK1 (second series), active compounds read low 0.695 | S. cerevisiae deletion strains, locus YOL078W, strain AVO1, active compounds read low 0.942 | S. cerevisiae deletion strains, locus YOR061W, strain CKA2, active compounds read low 0.76 | S. cerevisiae deletion strains, locus YOR119C, strain RIO1, active compounds read low 0.729 | S. cerevisiae deletion strains, locus YOR329C, strain SCD5, active compounds read low 0.948 | S. cerevisiae deletion strains, locus YPL209C, strain IPL1, active compounds read low 0.938 | S. cerevisiae deletion strains, locus YPR025C, strain CCL1, active compounds read low 0.94 | S. cerevisiae deletion strains, locus YPR106W, strain ISR1, active compounds read low 0.94 | S. cerevisiae deletion strains, locus YPR111W, strain DBF20, active compounds read low 0.945 | S. cerevisiae deletion strains, strain NNK1, active compounds read low 0.926 | S. cerevisiae deletion strains, strain TSCII, active compounds read low 0.931
